In all, about 16,000 compounds went through this assay and about 5,800 (36%) were called active. Roughly 23% stayed inconclusive and do not appear here. Calls follow the shape of the dose curve; as a rule, active = well fitted curve in the direction sought with a large enough effect; inconclusive = small, poorly fitted or top-dose-only effect, or effect the other way; inactive = no such curve, though single readings can be large or run the other way. The list shows a part of the results.
Molecular target: Cytochrome P450 2C19 (Homo sapiens) (UniProt P33261)
Test: Cytochrome panel assay with activity outcomes
Settings: recombinant CYP, pro-luciferin dealkylation, luminescence, p450-cyp2c19; series mostly up to 57.1 µM
% is scaled to controls: 0 for no effect and ±100 for the full control effect.

Cytochrome P450 2C19 (Homo sapiens), sequence (P33261 whole entry, looked up): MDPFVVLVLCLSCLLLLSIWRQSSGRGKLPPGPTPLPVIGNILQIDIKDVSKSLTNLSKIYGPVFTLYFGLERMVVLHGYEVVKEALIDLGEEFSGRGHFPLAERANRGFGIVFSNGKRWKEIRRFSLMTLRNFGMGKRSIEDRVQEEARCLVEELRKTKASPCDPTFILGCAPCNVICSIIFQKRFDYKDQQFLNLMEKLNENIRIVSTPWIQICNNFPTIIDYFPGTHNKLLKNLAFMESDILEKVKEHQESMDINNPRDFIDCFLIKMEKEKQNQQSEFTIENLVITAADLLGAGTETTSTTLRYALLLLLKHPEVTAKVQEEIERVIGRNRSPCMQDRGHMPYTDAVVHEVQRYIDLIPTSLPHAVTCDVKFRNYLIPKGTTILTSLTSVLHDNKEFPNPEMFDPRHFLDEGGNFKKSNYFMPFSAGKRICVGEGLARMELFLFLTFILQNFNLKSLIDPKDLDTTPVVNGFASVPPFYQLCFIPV

| Structure (SMILES) | AC50 | activity, negative = inhibition |
| --- | --- | --- |
| C[C@H](CCC(=O)NCC(=O)O)[C@H]1CC[C@H]2[C@H]3[C@@H](C[C@@H](O)[C@]12C)[C@]1(C)CC[C@H](O)C[C@@H]1C[C@@H]3O | inactive | – |
| CCOc1ccc(C2=[N+]([O-])C(C)(C)N(O)C2(C)C)cc1 | inactive | – |
| CCCC(=O)Nc1ccc(C(=O)/C=C/c2ccc(SC)cc2)cc1 | 2.51 µM (active) | – |
| CNC(=O)[C@@H]1O[C@@H](n2cnc3c(NCc4cccc(I)c4)ncnc32)[C@H](O)[C@@H]1O | inactive | – |
| COc1cccc(/C(O)=C2/C(=O)C(=O)N(Cc3cccnc3)C2c2ccco2)c1 (stereo unspecified) | 14.1 µM (active) | – |
| CCN(CC)S(=O)(=O)c1cc(C(=O)Nc2ccccc2C(=O)O)ccc1OC | inactive | – |
| CN=C(NC#N)Nc1ccc(C2=NNC(=O)C[C@@H]2C)cc1 | inactive | – |
| CCOC(=O)N1CCN(c2nc(-c3cccs3)cc(C(F)(F)F)n2)CC1 | 3.98 µM (active) | – |
| COc1ccccc1N1CCN(CCCCNC(=O)c2ccc(-c3ccc(C(C)=O)cc3)cc2)CC1 | 15.8 µM (active) | – |
| CN(C)c1ccc(/C=N\NC(=O)c2cnc3ccccc3c2)cc1 | – | 21.3% [at 11.4 µM] (inactive) |
| CCOC(=O)CSCC(NC(=O)OC(C)(C)C)C(=O)OCC (stereo unspecified) | 10 µM (active) | – |
| CC(=O)c1cc(C#N)c(Oc2cccc(C(F)(F)F)c2)nc1C | 11.2 µM (active) | – |
| c1cncc(-c2ccc3ncnc(NC4CCNCC4)c3c2)c1 | inactive | – |
| COc1ccc(N2CCN(S(=O)(=O)c3ccc4c(c3)CCCC4)CC2)c([N+](=O)[O-])c1 | 2 µM (active) | – |
| CN1[C@@H]2CC[C@H]1CC(OC(c1ccccc1)c1ccccc1)C2 (stereo partly specified) | inactive | – |
| CCCn1nc2cc(C(=O)NCc3ccccc3OC)ccc2c1OCC | 20 µM (active) | – |
| CC(C)N=c1scc(-c2ccco2)n1/N=C/c1ccc(O)c(O)c1 | 7.94 µM (active) | – |
| Nc1nnnn1/N=C\c1ccc(Cl)c([N+](=O)[O-])c1 | 0.2 µM (active) | – |
| C[N+]1(C)CCc2cc(O)c(O)cc2[C@H]1Cc1ccc(O)c(O)c1 | – | 26.9% [at 11.4 µM] (inactive) |
| CC(=O)N[C@@H]1CONC1=O | – | 21.6% [at 11.4 µM] (inactive) |
| COc1ccc(/C(C#N)=C/c2c(-c3ccc(Cl)cc3)nc3c(C)cccn23)cc1 | 3.16 µM (active) | – |
| O=C(O)CCC(=O)Nc1ccc2ccccc2c1 | – | -18.3% [at 11.4 µM] (inactive) |
| O=C(Nc1ccc(S(=O)(=O)N2CCCC2)cc1)c1ccc(CN2CCOCC2)cc1 | inactive | – |

| Structure (SMILES) | AC50 | activity, negative = inhibition |
| --- | --- | --- |
| CCN(Cc1cc(Cl)cc(C)c1O)Cc1c(O)ccc2ccccc12 | 1.26 µM (active) | – |
| CC1(C)CCC=[N+]1[O-] | inactive | – |
| COC(=O)/C=C\CCc1coc(/C=C\CNC(=O)OC)n1 | – | 31.7% [at 11.4 µM] (inactive) |
| COc1ccccc1-c1cncnc1NCCc1cnc[nH]1 | 0.0794 µM (active) | – |
| Cc1ccc(N=C/C(C(=O)C(F)(F)F)=C(\O)c2cccs2)cc1 | 3.16 µM (active) | – |
| COc1ccc(C(=O)c2cnc3ccccc3c2-c2ccccc2)cc1 | 5.01 µM (active) | – |
| Cc1noc(C)c1C(=O)N1CCC[C@@]2(CCN(Cc3nccs3)C2)C1 | inactive | – |
| Cc1ccccc1-c1cncnc1NCc1cccnc1 | 0.398 µM (active) | – |
| Cc1ccc(NC(=O)CSCC(=O)Nc2ccc(N3CCOCC3)c(Cl)c2)cc1 | 14.1 µM (active) | – |
| OC(COCC1COc2ccccc2O1)CN1CCN(c2ccccc2F)CC1 (stereo unspecified) | 28.2 µM (active) | – |
| COc1ccccc1CN1CC[C@@]2(CCCN(C(=O)c3c(C)noc3C)C2)C1 | inactive | – |
| Clc1ccc(COc2ccccn2)cc1Cl | 2.24 µM (active) | – |
| Clc1ccccc1-c1nccc(NCCN2CCOCC2)n1 | 5.01 µM (active) | – |
| Cc1ccc(/C=N\NC(=O)c2cc(OCC(F)(F)F)ccc2OCC(F)(F)F)cc1 | inactive | – |
| Cc1ccc(NC(=O)CCC(=O)c2ccc(F)cc2)cc1Cl | 3.98 µM (active) | – |
| CCOC(=O)c1c(NC(=O)Cn2cc([N+](=O)[O-])cn2)sc2c1CCC2 | 2 µM (active) | – |
| Cc1cnc(CNc2ncnc3ccc(-c4ccoc4)cc23)cn1 | inactive | – |
| Cc1nc(Sc2ccccc2)c(C#N)cc1-c1ccccc1 | 0.631 µM (active) | – |
| COc1ccc(CCn2c3c(c(=O)[nH]c2=O)C(NC(=O)c2cccs2)(C(F)(F)F)C(=O)N3)cc1OC (stereo unspecified) | inactive | – |
| Cc1ccc(C2=NN(S(C)(=O)=O)C(c3cccs3)C2)cc1 (stereo unspecified) | 0.447 µM (active) | – |
| COc1ccc(C(=O)CCN(C)C)c2ccccc12 | – | -37.3% [at 11.4 µM] (inactive) |
| Clc1ccc(C(c2nnnn2C2CCCC2)N2CCN(Cc3ccncc3)CC2)cc1 (stereo unspecified) | 0.224 µM (active) | – |
| CN(C)C(=O)c1ccc(-c2cc(NCc3cccnc3)ncn2)cc1 | inactive | – |

| Structure (SMILES) | AC50 | activity, negative = inhibition |
| --- | --- | --- |
| COC(=O)C/C=C\[C@@H](C)[C@@H](/C=N\O[C@@H](C)CN1CCCc2nc(C)c(C)cc21)OC | – | -26.4% [at 11.4 µM] (inactive) |
| Cc1nc2cnc(Oc3ccccc3)nc2n(CCc2ccccc2)c1=O | inactive | – |
| CCC(C)(C)n1nnnc1C(c1cc2cc3c(cc2[nH]c1=O)OCO3)N1CCCCC1 (stereo unspecified) | 31.6 µM (active) | – |
| COC(=O)[C@@]1(Cc2ccc(F)cc2)[C@H]2c3cc(C(=O)N4CCCC4)n(CCc4c[nH]c5ccc(OC)cc45)c3C[C@H]2CN1C(=O)c1ccccc1 | 7.94 µM (active) | – |
| Cc1cccc(CCNc2nc3ccccc3n3nnnc23)c1 | 1.58 µM (active) | – |
| O=c1oc2c(CN3CCOCC3)c(O)ccc2c2ccccc12 | 14.1 µM (active) | – |
| O=C(c1cc(C(F)(F)F)cc(C(F)(F)F)c1)N1CCC2(CCN(Cc3nccs3)CC2)CC1 | inactive | – |
| O=C(Oc1ccc2c(c1)CN(Cc1ccccc1)CO2)c1ccccc1 | – | -25.4% [at 11.4 µM] (inactive) |
| CCOC(=O)c1c(-c2ccccc2)csc1NC(=O)c1cccc(N2C(=O)CCC2=O)c1 | 3.55 µM (active) | – |
| c1ccc(CCNc2ccccn2)nc1 | – | 10.5% [at 11.4 µM] (inactive) |
| CC(=O)Nc1ccc(S(=O)(=O)c2ccc(N)cc2)cc1 | 15.8 µM (active) | – |
| C=CC[n+]1c(-c2ccc(C)cc2)csc1NNC(=O)Nc1ccccc1 | 5.01 µM (active) | – |
| CSc1nsc(SC)c1NC(=O)Nc1ccccn1 | 7.94 µM (active) | – |
| COc1ccc(C(=O)N2CC3(CC(c4cccc([N+](=O)[O-])c4)=NO3)C[C@H]2C(=O)NCC(N)=O)cc1 (stereo partly specified) | inactive | – |
| FC(F)(F)c1ccccc1-c1cncnc1NCc1cccs1 | 20 µM (active) | – |
| Cc1cccc(CNc2ncncc2-c2cccc(C#N)c2)c1 | 3.98 µM (active) | – |
| O=C1c2ccccc2C2=Nc3ccccc3SC(c3ccccc3F)C12 (stereo unspecified) | 1.58 µM (active) | – |
| CCCC[C@H](CC)CN1CN(C[C@@H](CC)CCCC)CC(C)(N)C1 | inactive | – |
| Cn1c(=O)c2c(nc(N3CCN(c4ccccn4)CC3)n2Cc2ccc(Cl)cc2Cl)n(C)c1=O | 6.31 µM (active) | – |
| CN(C)C(=O)c1ccc(-c2ccc3ncnc(N4CCNCC4)c3c2)cc1 | inactive | – |
| Cc1c(-c2c(C#N)c(N)nc3c2CCCCCC3)cnn1C | 14.1 µM (active) | – |
| O=C(Nc1ccccc1N1CCOCC1)c1ccccc1[N+](=O)[O-] | inactive | – |
| Cc1ccc(NC(=O)c2ccc(CSc3nnc(-c4ccncc4)n3C)cc2)cc1 | inactive | – |

| Structure (SMILES) | AC50 | activity, negative = inhibition |
| --- | --- | --- |
| Nc1cc(C(=O)O)[nH]c(=O)n1 | – | 35.4% [at 11.4 µM] (inactive) |
| O=Nc1ccc(NOC(=O)c2ccc(Br)cc2)cc1 | inactive | – |
| COc1ccccc1CNc1ncnc2ccc(-c3cccc(NS(C)(=O)=O)c3)cc12 | 15.8 µM (active) | – |
| CCOc1ccc(-c2cc(CCCC(=O)NCCc3ccc(OC)c(OC)c3OC)no2)cc1 | 1.58 µM (active) | – |
| C[C@H](N=C(NC#N)Nc1ccncc1)C(C)(C)C | inactive | – |
| O=C(N1CCOCC1)N1CCN(c2ccccc2)CC1 | 14.1 µM (active) | – |
| O=S(=O)(c1ccccc1)N1CCC2(CC1)CN(Cc1ccccc1)C2 | inactive | – |
| CN(CCO)Cc1ncccc1O | – | 42.9% [at 11.4 µM] (inactive) |
| COc1ccc(-n2c(=O)c(-c3ccc(Cl)cc3)nc3cncnc32)cc1 | inactive | – |
| CCOc1cccc(CNCCNC(=O)c2nonc2N)c1 | 15.8 µM (active) | – |
| O=C(O)c1c(Cl)c(Cl)c(Cl)c(Cl)c1C(=O)Nc1ccc2cn[nH]c2c1 | – | -27.8% [at 11.4 µM] (inactive) |
| CC1(C)OC(=O)C(=CNc2cccc(O)c2)C(=O)O1 | inactive | – |
| CCOC(=O)CC(Nc1nc(N2CCOCC2)nc(N2CCOCC2)n1)c1ccccc1Cl (stereo unspecified) | 3.16 µM (active) | – |
| CCn1c(SCc2cccc(C)c2)nnc1-c1ccccc1 | 0.501 µM (active) | – |
| CCCCOc1ccc(/C=C/C(=O)NCCc2nc3ccccc3[nH]2)cc1 | 3.98 µM (active) | – |
| COc1cccc(Nc2ncc3nc(CCc4ccccc4)c(=O)n(Cc4cccs4)c3n2)c1 | inactive | – |
| O=C(O)c1ccccc1-c1ccccc1C(=O)Nc1ccccc1 | inactive | – |
| CCC(C)(C)N=C(NC#N)Nc1cccnc1 | inactive | – |
| Cc1ccc(N(C(C)C(=O)Nc2cc(Cl)ccc2Oc2ccccc2)S(C)(=O)=O)cc1 (stereo unspecified) | 1.41 µM (active) | – |
| O=C(c1ccccc1)c1ccc2n1CC[C@H]2C(=O)O | inactive | – |
| O=C(O)c1c(Br)c(Br)c(Br)c(Br)c1C1c2ccc(O)cc2Oc2cc(O)ccc21 | – | -94.3% [at 11.4 µM] (inactive) |
| COc1ccc2nc(NC(=O)C3CCN(S(=O)(=O)c4cccc5nsnc45)CC3)sc2c1 | 1.41 µM (active) | – |

— PubChem BioAssay AID1851 (National Center for Advancing Translational Sciences (NCATS), 2009)
